In PubChem BioAssay (EPA / NIEHS):
The source made the active and inactive calls. How the source made its calls: active means hit-call score of the fitted dose curve at least 0.9, where 1 is the maximum; inactive means score below 0.9.

How the values were obtained:
[1] = ATG_CRE_CIS: Attagene CIS-FACTORIAL HepG2 Assay for human cAMP Responsive Element (CRE) binding protein 3 (AID 2282926); details: HepG2 CRE cis-reporter, Attagene multiplexed mRNA; actives raise or lower the signal
Summary of the method: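 We dosed HepG2 cells bearing multiple cis-promoter reporter units for 24 h and measured reporter mRNA by RT-PCR with capillary electrophoresis detection. Bidirectional concentration-response fitting used DMSO as negative control.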

[2] = molecular target: CCAAT/enhancer-binding protein beta (Homo sapiens) (UniProt P17676); test: ATG_C_EBP_CIS: Attagene CIS-FACTORIAL HepG2 Assay for human CCAAT/Enhancer Binding Protein (C/EBP) beta (AID 2282927); details: HepG2 Attagene cis-factorial transcription factor reporter; actives raise or lower the signal
Summary of the method: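 RT-PCR/capillary electrophoresis fluorescence of reporter mRNA, 24 h post-dose, in HepG2 cells carrying transfected cis-promoter reporter units. Bidirectional curve fitting against DMSO baseline captures gain or loss of signal.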

[3] = ATG_CMV_CIS: Attagene CIS-FACTORIAL HepG2 Assay for human CMV (Internal Marker) (AID 2282928); details: HepG2 CMV promoter reporter, transcription factor profiling; actives raise or lower the signal;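 further: endpoint acts as a background internal control marker rather than a target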
Summary of the method: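 Endogenous transcription factor activity read in HepG2 via transfected cis-promoter reporter units. After 24 h dosing, reporter mRNA measured by RT-PCR/capillary electrophoresis; gain or loss of signal fit relative to DMSO.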

[4] = ATG_DR4_LXR_CIS: Attagene CIS-FACTORIAL HepG2 Assay for human Liver X Receptor (LXR), DR4 submotif (AID 2282929); details: HepG2 Attagene DR4 cis-reporter, mRNA transcription; actives raise or lower the signal
Summary of the method: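 HepG2 cells transiently transfected with cis-promoter-driven multiplexed reporter units (DR4 element) were dosed for 24 h. Reporter mRNA was quantified by RT-PCR, fluorescent primer extension, HpaI digestion and capillary electrophoresis; bidirectional fitting versus DMSO baseline.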

[5] = molecular target: Aryl hydrocarbon receptor (Homo sapiens) (UniProt P35869); test: ATG_Ahr_CIS: Attagene CIS-FACTORIAL HepG2 Assay for human Aryl Hydrocarbon Receptor (Ahr) (AID 2282930); details: HepG2 AhR cis-factorial reporter transcription; actives raise or lower the signal
Summary of the method: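 HepG2 cells transiently transfected with cis-element-driven multiplexed reporter transcription units; endogenous transcription factor activity measured as reporter mRNA 24 h after dosing. RT-PCR, 6-FAM labelling, HpaI digestion, capillary electrophoresis; bidirectional fitting versus DMSO baseline.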

[6] = ATG_AP_1_CIS: Attagene CIS-FACTORIAL HepG2 Assay for human Activator Protein 1 (AP-1) (AID 2282931); details: HepG2 Attagene cis-factorial AP-1 reporter mRNA; actives raise or lower the signal
Summary of the method: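 HepG2 cells transiently transfected with cis-element-driven multiplex reporter units; 24 h compound exposure. Reporter mRNA quantified by RT-PCR, FAM-labelled fragments resolved by capillary electrophoresis; bidirectional fit versus DMSO baseline.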

[7] = ATG_AP_2_CIS: Attagene CIS-FACTORIAL HepG2 Assay for human Activator Protein 2 (AP-2) (AID 2282932); details: HepG2 AP-2 cis-reporter, Attagene transcription factor profiling; actives raise or lower the signal
Summary of the method: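 HepG2 cells were transiently transfected with multiple cis-promoter reporter transcription units and dosed for 24 h. Reporter mRNA was measured by RT-PCR with capillary electrophoresis fluorescence; bidirectional fits relative to DMSO baseline.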

[8] = ATG_BRE_CIS: Attagene CIS-FACTORIAL HepG2 Assay for human Bone Morphogenetic Protein (BMP) Response Element (BRE) (AID 2282933); details: HepG2 BMP response element reporter, Attagene transcription factor profiling; actives raise or lower the signal
Summary of the method: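 Endogenous transcription factor activity at a BMP response element was monitored in transfected HepG2 cells 24 h after dosing. Fluorescent RT-PCR products were resolved by capillary electrophoresis, and activity was fitted in both directions versus DMSO.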

[9] = molecular target: Retinoic acid receptor alpha (Homo sapiens) (UniProt P10276); test: ATG_DR5_RAR_CIS: Attagene CIS-FACTORIAL HepG2 Assay for human Retinoic Acid Receptor Alpha (RARE), DR5 submotif (AID 2282934); details: HepG2 Attagene cis-factorial RARE DR5 reporter, mRNA; actives raise or lower the signal
Summary of the method: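 HepG2 cells transiently transfected with multiplexed reporter units under cis (DR5 RARE) promoters, so endogenous transcription factor activity is measured. After 24 h compound exposure, reporter mRNA is quantified by RT-PCR with fluorescent labelling and capillary electrophoresis; bidirectional fitting versus DMSO.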

[10] = molecular target: Transcription factor E2F1 (Homo sapiens) (UniProt Q01094); test: ATG_E2F_CIS: Attagene CIS-FACTORIAL HepG2 Assay for human E2F Transcription Factor 1 (AID 2282935); details: HepG2 Attagene cis-reporter, E2F reporter RNA transcripts; actives raise or lower the signal
Summary of the method: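 HepG2 cells transiently transfected with multiplexed cis-element reporter units, dosed for 24 h. Reporter mRNA measured by RT-PCR, 6-FAM primer-extension labeling, HpaI digestion and capillary electrophoresis; bidirectional fit versus DMSO baseline.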

[11] = ATG_E_Box_CIS: Attagene CIS-FACTORIAL HepG2 Assay for human Enhancer Box (E-box) (AID 2282936); details: HepG2 E-box cis-reporter transcription, actives raise or lower the signal
Summary of the method: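 HepG2 cells transiently transfected with multiplexed cis-element reporter units sensing endogenous transcription factor activity; 24 h compound exposure. Reporter mRNA measured by RT-PCR, 6-FAM primer extension, HpaI digestion and capillary electrophoresis; bidirectional fit versus DMSO.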

[12] = ATG_M_61_CIS: Attagene CIS-FACTORIAL HepG2 Assay for M61 Transcription Factor (Internal Marker) (AID 2282937); details: HepG2 Attagene CIS-FACTORIAL M61 internal marker reporter; actives raise or lower the signal
Summary of the method: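 HepG2 cells transiently transfected with cis-element-driven multiple reporter transcription units, dosed for 24 h. Reporter mRNA measured by RT-PCR, 6-FAM primer-extension labelling, HpaI digestion and capillary electrophoresis; bidirectional fit versus DMSO baseline.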

[13] = ATG_EGR_CIS: Attagene CIS-FACTORIAL HepG2 Assay for human Early Growth Response 1 (EGR1) (AID 2282938); details: HepG2 Attagene CIS-FACTORIAL EGR reporter mRNA; actives raise or lower the signal
Summary of the method: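 HepG2 cells transiently transfected with cis-promoter-driven multiplexed reporter transcription units; reporter mRNA measured 24 h after compound dosing by RT-PCR, 6-FAM primer extension, HpaI digestion and capillary electrophoresis. Bidirectional fit versus DMSO baseline.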

[14] = ATG_M_19_CIS: Attagene CIS-FACTORIAL HepG2 Assay for M19 Transcription Factor (Internal Marker) (AID 2282939); details: HepG2 Attagene CIS-FACTORIAL M19 internal marker reporter; actives raise or lower the signal
Summary of the method: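 Background-control endpoint from a multiplexed HepG2 reporter panel. Cells carrying cis-regulated reporter constructs are treated 24 h, then reporter transcripts are amplified, fluorescently labelled and sized by capillary electrophoresis. DMSO defines baseline.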

[15] = ATG_Ets_CIS: Attagene CIS-FACTORIAL HepG2 Assay for human Erythroblast Transformation Specific (ETS) (AID 2282941); details: HepG2 ETS cis-reporter transcription, actives raise or lower the signal
Summary of the method: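 Steps: transfect HepG2 with multiple reporter units; treat compound 24 h; isolate RNA, DNase-treat, reverse-transcribe; PCR-amplify, label with 6-FAM, digest with HpaI; separate by capillary electrophoresis. Activity fitted both directions versus DMSO.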

[16] = molecular target: Hepatocyte nuclear factor 3-beta (Homo sapiens) (UniProt Q9Y261); test: ATG_FoxA2_CIS: Attagene CIS-FACTORIAL HepG2 Assay for human Forkhead box A2 (FOXA2) (AID 2282942); details: HepG2 cis-reporter transcription factor activity, 24 h; actives raise or lower the signal
Summary of the method: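 HepG2 cells transiently transfected with multiple cis-regulated reporter transcription units, dosed for 24 h. Reporter mRNA measured by RT-PCR, 6-FAM labelling, HpaI digestion and capillary electrophoresis; bidirectional fitting against DMSO baseline.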

[17] = ATG_FoxO_CIS: Attagene CIS-FACTORIAL HepG2 Assay for human Forkhead box O (FoxO) (AID 2282943); details: HepG2 Attagene cis-reporter, FoxO element, mRNA; actives raise or lower the signal
Summary of the method: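 HepG2 cells transiently transfected with cis-promoter-driven multiple reporter transcription units; 24 h after chemical dosing, reporter mRNA quantified by RT-PCR, fluorescent primer extension, HpaI digestion and capillary electrophoresis. Bidirectional fitting versus DMSO baseline.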

[18] = ATG_GATA_CIS: Attagene CIS-FACTORIAL HepG2 Assay for human GATA Binding Protein (AID 2282944); details: HepG2 GATA cis-element reporter, Attagene multiplex mRNA; actives raise or lower the signal
Summary of the method: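 Endogenous transcription factor activity was captured through cis-promoter-driven reporters in transfected HepG2 cells. After 24 h exposure, reporter transcripts were quantified by RT-PCR with fluorescent capillary electrophoresis, and responses fitted both directions against DMSO.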

[19] = ATG_GLI_CIS: Attagene CIS-FACTORIAL HepG2 Assay for human Zinc Finger Protein GLI1 (AID 2282945); details: HepG2, Attagene cis-factorial reporter mRNA, GLI element; actives raise or lower the signal
Summary of the method: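 HepG2 cells transiently transfected with cis-promoter multiplexed reporter units report endogenous transcription factor activity. After 24 h chemical exposure, reporter mRNA was quantified by RT-PCR, 6-FAM labelling, HpaI digestion and capillary electrophoresis, with bidirectional fitting against DMSO.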

Measured: AC50

Chain of Hepatocyte nuclear factor 3-beta (Homo sapiens) (Q9Y261 whole entry, looked up): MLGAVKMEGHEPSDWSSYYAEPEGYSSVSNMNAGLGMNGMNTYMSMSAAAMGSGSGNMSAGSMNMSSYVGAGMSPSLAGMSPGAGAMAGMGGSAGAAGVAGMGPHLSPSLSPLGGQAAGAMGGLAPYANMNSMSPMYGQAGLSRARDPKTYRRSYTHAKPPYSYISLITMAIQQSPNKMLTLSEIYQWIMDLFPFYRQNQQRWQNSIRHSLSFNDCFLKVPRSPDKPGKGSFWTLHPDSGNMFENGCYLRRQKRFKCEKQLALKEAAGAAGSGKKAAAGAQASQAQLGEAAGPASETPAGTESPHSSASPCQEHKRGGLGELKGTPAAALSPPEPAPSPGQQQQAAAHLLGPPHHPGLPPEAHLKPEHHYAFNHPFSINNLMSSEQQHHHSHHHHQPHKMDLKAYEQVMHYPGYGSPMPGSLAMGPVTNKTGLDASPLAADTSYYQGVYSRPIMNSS
Chain of Aryl hydrocarbon receptor (Homo sapiens) (P35869 whole entry, looked up): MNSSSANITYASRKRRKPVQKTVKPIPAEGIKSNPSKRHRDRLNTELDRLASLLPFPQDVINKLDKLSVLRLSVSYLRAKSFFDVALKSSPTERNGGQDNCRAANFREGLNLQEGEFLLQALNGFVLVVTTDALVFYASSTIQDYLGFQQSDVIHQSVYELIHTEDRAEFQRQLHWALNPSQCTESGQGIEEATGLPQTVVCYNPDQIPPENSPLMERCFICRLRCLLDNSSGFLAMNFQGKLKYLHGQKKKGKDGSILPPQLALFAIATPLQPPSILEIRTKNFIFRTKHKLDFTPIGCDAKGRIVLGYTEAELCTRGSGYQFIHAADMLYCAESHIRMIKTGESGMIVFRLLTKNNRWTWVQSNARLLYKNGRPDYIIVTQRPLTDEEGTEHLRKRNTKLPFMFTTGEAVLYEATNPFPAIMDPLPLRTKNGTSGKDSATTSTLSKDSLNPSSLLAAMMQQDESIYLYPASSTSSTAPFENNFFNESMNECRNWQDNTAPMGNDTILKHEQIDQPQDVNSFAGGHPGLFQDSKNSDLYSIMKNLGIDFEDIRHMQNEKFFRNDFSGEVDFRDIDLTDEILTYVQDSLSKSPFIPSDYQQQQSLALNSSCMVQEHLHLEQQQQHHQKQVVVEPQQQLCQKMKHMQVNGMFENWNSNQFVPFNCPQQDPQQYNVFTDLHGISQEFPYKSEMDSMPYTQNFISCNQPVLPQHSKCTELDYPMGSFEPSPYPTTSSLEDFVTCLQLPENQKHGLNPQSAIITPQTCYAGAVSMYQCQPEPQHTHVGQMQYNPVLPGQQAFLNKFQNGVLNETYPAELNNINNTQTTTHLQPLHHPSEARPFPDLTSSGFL
Chain of CCAAT/enhancer-binding protein beta (Homo sapiens) (P17676 whole entry, looked up): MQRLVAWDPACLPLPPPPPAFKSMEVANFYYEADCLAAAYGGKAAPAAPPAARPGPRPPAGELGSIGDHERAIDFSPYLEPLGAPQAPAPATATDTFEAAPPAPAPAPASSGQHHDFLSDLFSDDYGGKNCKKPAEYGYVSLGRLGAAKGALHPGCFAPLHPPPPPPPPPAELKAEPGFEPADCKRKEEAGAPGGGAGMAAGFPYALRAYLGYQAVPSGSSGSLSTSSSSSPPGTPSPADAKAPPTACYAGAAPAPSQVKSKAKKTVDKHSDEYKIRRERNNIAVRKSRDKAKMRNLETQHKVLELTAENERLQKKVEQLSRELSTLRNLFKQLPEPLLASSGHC
Chain of Transcription factor E2F1 (Homo sapiens) (Q01094 whole entry, looked up): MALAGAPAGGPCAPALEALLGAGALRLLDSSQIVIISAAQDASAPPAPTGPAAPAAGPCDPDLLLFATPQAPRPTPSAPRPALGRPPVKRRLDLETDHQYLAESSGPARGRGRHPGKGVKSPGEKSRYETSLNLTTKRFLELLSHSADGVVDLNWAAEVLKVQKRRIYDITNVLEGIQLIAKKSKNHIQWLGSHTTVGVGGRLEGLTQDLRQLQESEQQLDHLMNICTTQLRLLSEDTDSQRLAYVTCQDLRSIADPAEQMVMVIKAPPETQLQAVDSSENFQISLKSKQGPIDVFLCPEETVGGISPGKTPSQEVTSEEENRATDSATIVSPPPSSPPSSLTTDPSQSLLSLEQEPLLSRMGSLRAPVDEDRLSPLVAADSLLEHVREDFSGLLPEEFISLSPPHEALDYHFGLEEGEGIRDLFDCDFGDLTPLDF
Chain of Retinoic acid receptor alpha (Homo sapiens) (P10276 whole entry, looked up): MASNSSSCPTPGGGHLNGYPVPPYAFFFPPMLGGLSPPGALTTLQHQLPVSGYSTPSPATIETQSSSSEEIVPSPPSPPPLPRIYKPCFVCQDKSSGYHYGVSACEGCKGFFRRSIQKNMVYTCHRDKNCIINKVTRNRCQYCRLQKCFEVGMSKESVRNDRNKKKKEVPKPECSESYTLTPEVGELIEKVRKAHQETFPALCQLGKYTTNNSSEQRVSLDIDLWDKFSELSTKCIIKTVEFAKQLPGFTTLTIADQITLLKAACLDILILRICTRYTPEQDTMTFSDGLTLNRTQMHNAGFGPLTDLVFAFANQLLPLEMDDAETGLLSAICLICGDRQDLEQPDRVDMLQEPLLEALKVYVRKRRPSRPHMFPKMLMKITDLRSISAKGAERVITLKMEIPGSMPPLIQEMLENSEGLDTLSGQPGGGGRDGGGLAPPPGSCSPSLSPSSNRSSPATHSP

CCCCCCCCC=CCCCCCCCC1=NCCN1CCO
active: [3] 48.2 µM | [4] 40.6 µM | [6] 100 µM | [10] 26.1 µM | [11] 26.7 µM | [15] 126 µM | [16] 25.7 µM
inactive: [1] | [2] | [5] | [7] | [8] | [9] | [12] | [13] | [14] | [17] | [18] | [19]

CC1(C)O[C@@H]2C[C@H]3[C@@H]4CCC5=CC(=O)C=C[C@]5(C)[C@@]4(F)[C@@H](O)C[C@]3(C)[C@]2(C(=O)CO)O1
inactive: [1] | [2] | [3] | [4] | [6] | [7] | [8] | [9] | [10] | [11] | [12] | [13] | [14] | [16] | [17] | [18] | [19]
active: [5] 0.082 µM

O=C(Nc1ccc2c(c1)Cc1ccccc1-2)C(F)(F)F
inactive: [1] | [2] | [3] | [4] | [6] | [7] | [8] | [9] | [10] | [11] | [12] | [13] | [14] | [16] | [17] | [18] | [19]
active: [5] 10.2 µM

CC1=NN(c2ccc(S(=O)(=O)O)cc2)C(=O)C1
inactive: [1] | [2] | [3] | [4] | [5] | [6] | [7] | [8] | [9] | [10] | [11] | [12] | [13] | [14] | [15] | [17] | [19]

c1ccc(CCc2ccccc2)cc1
inactive: [1] | [2] | [3] | [5] | [7] | [8] | [9] | [10] | [11] | [12] | [13] | [14] | [15] | [16] | [17] | [18] | [19]
active: [4] 161 µM | [6] 172 µM

CC(CN=Cc1ccccc1O)N=Cc1ccccc1O (stereo unspecified)
active: [3] 100 µM | [5] 68.7 µM | [6] 100 µM
inactive: [1] | [2] | [4] | [7] | [8] | [9] | [10] | [11] | [12] | [13] | [14] | [15] | [16] | [17] | [18] | [19]

O=C(O)CCCCCCCCCCCC(=O)O
inactive: [1] | [2] | [3] | [4] | [5] | [6] | [7] | [8] | [9] | [10] | [11] | [12] | [13] | [14] | [15] | [17] | [18] | [19]

O=C1CCCC=CCCCCCCCCCC1
inactive: [1] | [2] | [5] | [7] | [8] | [9] | [10] | [11] | [12] | [13] | [14] | [15] | [16] | [17] | [19]
active: [3] 44.1 µM | [4] 33.4 µM | [6] 50.3 µM
